p-CIP stab down: p/CIP-EGFP fusion destabilizers, primary screen, fluorescence, F442A cells | AID 1984, 2009 | Q05BA5 | hit rate 0.01% among 290,000 | 16 h | decrease of EGFP signal, % at 10 µM;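 active = EGFP signal decrease of at least 30% at 10 µM or well 3 SD below plate mean, unless failing retest; inactive = the rest, including hits failing retest or dose response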
MsrA act: bovine MsrA enzyme activators, primary screen, biochemical, absorbance, HTS; hit rate 0.3% among 360,000; AID 602163, 2012; Methionine sulfoxide reductase A (Bos taurus); purified bovine MsrA, absorbance read-out; activation, % at 10.6 µM; in the data active = activation above about 7.5%
14-3-3 Bad inh: inhibitors of 14-3-3 zeta/Bad binding, primary screen, biochemical, TR-FRET, bovine 14-3-3 zeta; TR-FRET 14-3-3zeta/Dy647-pBad peptide displacement, 1 h; inhibition, % at 21.7 µM; hit rate 0.71% among 220,000;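 active = inhibition above about 70%, limit read from the data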
MsrA inhibitor: bovine MsrA enzyme inhibitors, primary screen, biochemical, absorbance, HTS. AID 651718, 2012. purified bovine MsrA, absorbance read-out. Methionine sulfoxide reductase A (Bos taurus). inhibition, % at 15.5 µM. hit rate 0.75% among 360,000; in the data active = inhibition above about 4.5%
MsrA activ conf: bovine MsrA activators, retest, confirmation, biochemical, absorbance, HTS; AID 602270, 2012; hit rate 12% among 1,000; shares compounds with MsrA act; purified bovine MsrA, absorbance read-out; activation, % at 10.6 µM; in the data active = activation above about 4%;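 note: enzyme coupled to thioredoxin and thioredoxin reductase with NADPH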
Large screens that a line does not name were inactive (follow-up assays come after a bar, where shown). The list is not random: actives were taken first. Their share in the collection is about 1.4%.

S=C(NCCCN1CCOCC1)Nc1ccc(Cl)c(Cl)c1	MsrA act 13.8 | MsrA activ conf inactive
Cc1cccc(NC(=O)c2ccc(OCc3c(C)noc3C)cc2)c1	none (no result: p-CIP stab down, 14-3-3 Bad inh)
CCOc1ccccc1CN1CCN(CCCc2ccccc2)CC1CCO (stereo not drawn)	none (no result: 14-3-3 Bad inh)
CCCN1CCCCC(NC(=O)c2cccs2)C1=O (stereo not drawn)	none (no result: p-CIP stab down, MsrA act, 14-3-3 Bad inh)
CCOC(=O)C(C)Oc1cccc2c(=O)n(CC(=O)Nc3cccc(OC)c3)ccc12 (stereo not drawn)	MsrA act 8.4 | MsrA activ conf inactive
CCCCC(=O)N1CCN(c2nc3ccc(OCC)cc3s2)CC1	none (no result: 14-3-3 Bad inh)
CCC(=O)N1Cc2cc(C(=O)NCC(F)(F)F)nc(-c3cccc(-c4cncnc4)c3)c2[C@@H]1CCO	MsrA act 8.2 (no result: p-CIP stab down, 14-3-3 Bad inh) | MsrA activ conf inactive
CCc1ccc(C2CC(c3ccccc3Cl)Nc3nc(N)nn32)cc1 (stereo not drawn)	MsrA act 9.4 | MsrA activ conf inactive
CCCCn1nnnc1C(c1cc2ccccc2o1)N1CCCC1 (stereo not drawn)	MsrA act 11.3 (no result: p-CIP stab down, 14-3-3 Bad inh) | MsrA activ conf inactive
Cn1cc(CC(=O)Nc2ccc(Nc3cccnc3)c(Br)c2)c2ccccc21	none (no result: p-CIP stab down, MsrA act, 14-3-3 Bad inh)
CCOC(=O)N1CCN(c2c(F)cc3[nH]c(=S)[nH]c3c2Br)CC1	MsrA act 11.9 | MsrA activ conf inactive
Cn1c(=O)c2c(nc(NCCCO)n2Cc2cccc(C(F)(F)F)c2)n(C)c1=O	MsrA act 8.3 | MsrA activ conf inactive
COc1ccc(CC(=O)N2CCCc3ccccc32)cc1OC	MsrA act 9.6 | MsrA activ conf inactive
CC(C)(C)c1ccc(C#C[C@@H]2C=C[C@@H](O)[C@@H](CO)O2)cc1	none (no result: p-CIP stab down, MsrA act, 14-3-3 Bad inh)
CC(C)Cc1c(O)nc(SCC(=O)N2CCCCCC2)[nH]c1=O	MsrA act 21.5 (no result: 14-3-3 Bad inh) | MsrA activ conf inactive
CCOc1ccc2nc(NC(=S)N(C)C)sc2c1	MsrA act 8.1 | MsrA activ conf inactive
Cc1ccc(N/N=C2/CCCNC2=O)cc1	none
Cc1nnc(SCCC#N)n(CCC#N)c1=O	MsrA act 9.2 | MsrA activ conf inactive
CCN(CC(=O)NCc1ccc(Cl)cc1)C(=O)c1ccc(C#N)cc1	MsrA act 15.6 (no result: 14-3-3 Bad inh) | MsrA activ conf inactive
CN(C(=O)c1ccc2c(c1)OCO2)C1CCS(=O)(=O)C1 (stereo not drawn)	none (no result: p-CIP stab down, 14-3-3 Bad inh)
CCOC(=O)c1ccc2c(c1)n(CC)c(C)[n+]2CC	none
CC1CCCC(NC(=O)Nc2cccs2)C1C (stereo not drawn)	MsrA act 8.9 | MsrA activ conf inactive
COCc1ccc(-c2c(-c3cc(OC)cc(OC)c3)oc(=O)c3cc(OC)c(OC)cc23)cc1	none (no result: p-CIP stab down, 14-3-3 Bad inh)
COc1ccc(-c2ccc(-c3nnn(CC(=O)N4CCOCC4)n3)cc2)cc1	none
O=Nc1c(O)c2ccccc2c2ccccc12	MsrA act 20.4 (no result: p-CIP stab down, 14-3-3 Bad inh) | MsrA activ conf 13.3
CCCCc1nnc(NC(=O)CCS(=O)(=O)c2ccc(C)cc2)s1	MsrA act 7.8 (no result: p-CIP stab down, 14-3-3 Bad inh) | MsrA activ conf inactive
COc1cccc(OCC(O)CNC(=O)c2oc3ccc(C)cc3c2C)c1 (stereo not drawn)	MsrA act 9.5 (no result: 14-3-3 Bad inh) | MsrA activ conf inactive
Cc1ccc(S(=O)(=O)NCC2CCC(C(=O)NCCCN3CCCC3=O)CC2)cc1 (stereo not drawn)	none (no result: 14-3-3 Bad inh)
CC(C)C(c1nnnn1C1CCCCC1)N1CCOCC1 (stereo not drawn)	none
O=C(CSc1nc2ccccc2c(=O)n1-c1ccc(Cl)cc1)N/N=C/C=C/c1ccccc1[N+](=O)[O-]	MsrA act 8.1 | MsrA activ conf inactive
CCc1cccc(Nc2cc(C)n(-c3cccc(CC)c3)c(=O)c2)c1	none (no result: p-CIP stab down, MsrA act, 14-3-3 Bad inh)
Cn1c(=O)c2c(nc(SCC(=O)O)n2Cc2cccc(C(F)(F)F)c2)n(C)c1=O	none
COCCCN=Cc1c(C)[nH]n(-c2ccc(Br)c(C)c2)c1=O	MsrA act 9.3 | MsrA activ conf inactive
Cc1ccc(CC2C(=O)N(c3ncccn3)C(=O)C2C)cc1 (stereo not drawn)	MsrA act 20.3 | MsrA activ conf inactive
C=CCn1c(N)c(C(=O)NCc2cccnc2)sc1=S	MsrA act 8.8 | MsrA activ conf inactive
CCOC(=O)C1(Cc2ccccc2)C(=O)N(CCCN(C)C)c2ccccc21 (stereo not drawn)	none (no result: p-CIP stab down, 14-3-3 Bad inh)
O=C(O)C1CSC(CCc2ccccc2)N1 (stereo not drawn)	MsrA act 7.8 | MsrA activ conf inactive
CCN(CC)CCNC(=O)c1ccc2c(c1NCCO)C(=O)c1ccccc1C2=O	p-CIP stab down 35.8, MsrA act 23.7, MsrA inhibitor 13.9 | MsrA activ conf 8.7
CC(C)c1ccc(CN2CCN(C(=O)CCl)CC2)cc1	none
OC(c1ccccc1)(c1ccccc1)C1CCN(CCCOc2ccc(-c3ccc(F)cc3F)cc2)CC1	none (no result: p-CIP stab down, MsrA act, 14-3-3 Bad inh)
c1ccc2[nH]c3cc4ncnc4cc3nc2c1	MsrA act 18.2 | MsrA activ conf 14.8
COc1cc(/C=C/C(=O)OCC(=O)Nc2ccc(S(=O)(=O)N3CCCC3)cc2)ccc1O	none
O=C(CN1CCN(S(=O)(=O)N2CCCCC2)CC1)Nc1ccc(Br)cc1	none (no result: 14-3-3 Bad inh)
Nc1ccc2c(c1)C(=O)C(=O)c1ccccc1-2	MsrA act 39.7 (no result: p-CIP stab down) | MsrA activ conf 29.4
Cc1ccccc1C(=O)NNC(=S)NC(=O)COc1ccccc1	MsrA act 12.8 | MsrA activ conf inactive
CCOC(=O)c1cc2nc(OCC)nc(OCC)c2[nH]1	MsrA act 8.7 (no result: p-CIP stab down, 14-3-3 Bad inh) | MsrA activ conf inactive
CCOC(=O)C1C(=O)C=C(c2ccc([N+](=O)[O-])cc2)CC1c1ccccc1 (stereo not drawn)	none (no result: 14-3-3 Bad inh)
Cc1cccc(C)c1-n1nnnc1C1(C)CCC(=O)N1c1ccc(N2CCOCC2)cc1 (stereo not drawn)	none (no result: p-CIP stab down, 14-3-3 Bad inh)
COc1ccc(NC(=O)C[C@H]2C(=O)N(c3ccccc3)C[C@@H]2CSC)cc1	none (no result: p-CIP stab down, 14-3-3 Bad inh)
O=C(Nc1ccc2ccccc2c1)c1ccc(Cl)cc1Cl	none
COC(=O)[C@]12C[C@H](CC(=O)N3CCN(C(=O)C4CC4)CC3)C(=O)N(Cc3ccccc3)C1=C[C@H](C(C)C)O[C@@H]2C1CC1	none (no result: p-CIP stab down, MsrA act, 14-3-3 Bad inh)
COC(=O)c1nc(NC2=NCCCCC2)n[nH]1	none
Cc1ccc(S(=O)(=O)NC(=O)Nc2ccc(C)cc2C)cc1	none (no result: 14-3-3 Bad inh)
O=C(NCc1ccccc1)c1ccc(Oc2ccc(C(=O)NCc3ccccc3)cc2)cc1	none
Cc1ccccc1Nc1nc(N)nc(COC(=O)[C@@H](NC(=O)c2ccccc2Cl)C(C)C)n1	MsrA act 8.1 (no result: p-CIP stab down, 14-3-3 Bad inh) | MsrA activ conf inactive
Cc1ccc(C2(C)NC(=O)N(CC(=O)Nc3ccc4c(c3)OCO4)C2=O)cc1 (stereo not drawn)	MsrA act 11.1 | MsrA activ conf inactive
Oc1cccc2oc(=S)[nH]c12	MsrA act 12.2 (no result: p-CIP stab down, 14-3-3 Bad inh) | MsrA activ conf inactive
CCc1c(-c2cccc(Br)c2)ncn1CCc1ccccc1OC	none (no result: p-CIP stab down, MsrA act, 14-3-3 Bad inh)
CCN(CC)C(=S)SCc1csc(CC(=O)Nc2ccccc2C)n1	none (no result: 14-3-3 Bad inh)

Source: PubChem (several laboratories)
